Measured values from the supplement of paper PMC9942566.
Structures can show the parent of a compound that is named as a salt. ± gives the standard deviation of the averaged measurements.

The molecules below were run on Serratia marcescens K904 PosmB-luxCDABE reporter (pMQ747) (assay: PosmB-lux reporter fold induction (RLU/OD600 relative to no-compound control), highest over Biolog concentrations; higher = stronger Rcs reporter activation). Details: Biolog plate: PM11; well positions: C1-4; wild type K904; 4 h.
Procedure: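 Serratia marcescens K904 (wild type) or its isogenic ΔrcsB mutant, carrying the Rcs-dependent PosmB-luxCDABE reporter plasmid pMQ747, was grown in LB at OD600 0.1 in Biolog Phenotype MicroArray plates PM11-20 for 4 h at 30-32°C. Each compound is present at 3-4 proprietary concentrations (not stated); per the Fig. S1 legend the value given is the highest fold over those wells. Three independent trials.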

| Structure (SMILES) | PosmB-lux reporter fold induction |
| --- | --- |
| Cc1c(N)nc([C@H](CC(N)=O)NC[C@H](N)C(N)=O)nc1C(=O)N[C@H](C(=O)N[C@H](C)[C@@H](O)[C@H](C)C(=O)N[C@H](C(=O)NCCc1nc(-c2nc(C(=O)NCCC[S+](C)C)cs2)cs1)[C@@H](C)O)[C@@H](OC1OC(CO)C(O)C(O)C1OC1OC(CO)C(O)C(OC(N)=O)C1O)c1cnc[nH]1 (stereo not given in full) [Bleomycin] | 1.6 ± 0.14 |

Same assay, conditions: Biolog plate: PM11; well positions: G9-12; wild type K904; 4 h

| Structure (SMILES) | PosmB-lux reporter fold induction |
| --- | --- |
| O=[Te]([O-])[O-].[K+].[K+] [Potassium tellurite] | 1.58 ± 0.69 |

Same assay, conditions: Biolog plate: PM13; well positions: A9-12; wild type K904; 4 h

| Structure (SMILES) | PosmB-lux reporter fold induction |
| --- | --- |
| [Cl][Ni][Cl] [Nickel chloride] | 1.33 ± 0.21 |

Same assay, conditions: Biolog plate: PM13; well positions: C9-12; wild type K904; 4 h

| Structure (SMILES) | PosmB-lux reporter fold induction |
| --- | --- |
| [K+].[K+].[O]=[Cr](=[O])([O-])[O-] [Potassium chromate] | 2.55 ± 0.8 |

Same assay, conditions: Biolog plate: PM13; well positions: E5-8; wild type K904; 4 h

| Structure (SMILES) | PosmB-lux reporter fold induction |
| --- | --- |
| CN[C@@H]1[C@@H](O)[C@@H](O[C@@H]2[C@@H](O)[C@H](O[C@H]3O[C@H]([C@@H](C)O)[C@@H](O)[C@H](O)[C@H]3N)[C@@H](N)C[C@H]2N)OC[C@]1(C)O [Geneticin (G418)] | 1.38 ± 0.22 |

Same assay, conditions: Biolog plate: PM14; well positions: B5-8; wild type K904; 4 h

| Structure (SMILES) | PosmB-lux reporter fold induction |
| --- | --- |
| CCCCc1ccc(C(=O)O)nc1 [Fusaric acid] | 3.83 ± 1.8 |

Same assay, conditions: Biolog plate: PM14; well positions: B9-12; wild type K904; 4 h

| Structure (SMILES) | PosmB-lux reporter fold induction |
| --- | --- |
| O=[As]([O-])([O-])[O-].[Na+].[Na+].[Na+] [Sodium arsenate] | 2.1 ± 0.74 |

Same assay, conditions: Biolog plate: PM14; well positions: C9-12; wild type K904; 4 h

| Structure (SMILES) | PosmB-lux reporter fold induction |
| --- | --- |
| N#CO [Sodium cyanate] | 2.06 ± 0.13 |

Same assay, conditions: Biolog plate: PM14; well positions: D1-4; wild type K904; 4 h

| Structure (SMILES) | PosmB-lux reporter fold induction |
| --- | --- |
| [Cl][Cd][Cl] [Cadmium chloride] | 1.35 ± 0.73 |

Same assay, conditions: Biolog plate: PM14; well positions: D5-8; wild type K904; 4 h

| Structure (SMILES) | PosmB-lux reporter fold induction |
| --- | --- |
| O=C(O)CI [Iodoacetate] | 1.93 ± 0.39 |

Same assay, conditions: Biolog plate: PM14; well positions: D9-12; wild type K904; 4 h

| Structure (SMILES) | PosmB-lux reporter fold induction |
| --- | --- |
| [Na+].[Na+].[O]=[Cr](=[O])([O-])[O][Cr](=[O])(=[O])[O-] [Sodium dichromate] | 1.55 ± 0.067 |

Same assay, conditions: Biolog plate: PM14; well positions: G9-12; wild type K904; 4 h

| Structure (SMILES) | PosmB-lux reporter fold induction |
| --- | --- |
| O=[N+]([O-])[O-].[Na+] [Sodium nitrate] | 3.75 ± 1.3 |

Same assay, conditions: Biolog plate: PM15; well positions: E9-12; wild type K904; 4 h

| Structure (SMILES) | PosmB-lux reporter fold induction |
| --- | --- |
| C[n+]1ccc(-c2cc[n+](C)cc2)cc1 [Methyl viologen] | 1.4 ± 0.25 |

Same assay, conditions: Biolog plate: PM15; well positions: G5-8; wild type K904; 4 h

| Structure (SMILES) | PosmB-lux reporter fold induction |
| --- | --- |
| [N-]=[N+]=[N-] [Sodium azide] | 34 ± 10 |

Same assay, conditions: Biolog plate: PM15; well positions: H1-4; wild type K904; 4 h

| Structure (SMILES) | PosmB-lux reporter fold induction |
| --- | --- |
| O=[N+]([O-])c1ncc[nH]1 [2-Nitroimidazole] | 1.17 ± 0.56 |

Same assay, conditions: Biolog plate: PM16; well positions: C1-4; wild type K904; 4 h

| Structure (SMILES) | PosmB-lux reporter fold induction |
| --- | --- |
| CN(C)S(=O)(=O)N(SC(F)(Cl)Cl)c1ccccc1 [dichlofluanid] | 1.03 ± 0.34 |

Same assay, conditions: Biolog plate: PM16; well positions: C9-12; wild type K904; 4 h

| Structure (SMILES) | PosmB-lux reporter fold induction |
| --- | --- |
| CCCCCCCCCCCCCCCC[n+]1ccccc1 [cetylpyridinium] | 1.47 ± 0.48 |

Same assay, conditions: Biolog plate: PM16; well positions: D1-4; wild type K904; 4 h

| Structure (SMILES) | PosmB-lux reporter fold induction |
| --- | --- |
| O=[N+]([O-])c1ccc(Cl)c([N+](=O)[O-])c1 [1-chloro-2,4-dinitrobenzene] | 1.37 ± 0.54 |

Same assay, conditions: Biolog plate: PM16; well positions: F1-4; wild type K904; 4 h

| Structure (SMILES) | PosmB-lux reporter fold induction |
| --- | --- |
| O=[Te]([O-])[O-].[K+].[K+] [potassium tellurite] | 1.75 ± 1.1 |

Same assay, conditions: Biolog plate: PM16; well positions: F5-8; wild type K904; 4 h

| Structure (SMILES) | PosmB-lux reporter fold induction |
| --- | --- |
| O=[Se]([O-])[O-].[Na+].[Na+] [sodium selenite] | 1.03 ± 0.38 |

Same assay, conditions: Biolog plate: PM17; well positions: A5-8; wild type K904; 4 h

| Structure (SMILES) | PosmB-lux reporter fold induction |
| --- | --- |
| NC(CCl)C(=O)O [b-chloro-L-alanine hydrochloride] | 1.57 ± 0.59 |

Same assay, conditions: Biolog plate: PM17; well positions: B5-8; wild type K904; 4 h

| Structure (SMILES) | PosmB-lux reporter fold induction |
| --- | --- |
| CNC1CC(N)C(O)C(OC2OC(CO)C(O)C3OC4(OC(C(N)CO)C(O)C(O)C4O)OC23)C1O (stereo not given) [hygromycin B] | 1.46 ± 0.35 |

Same assay, conditions: Biolog plate: PM17; well positions: C1-4; wild type K904; 4 h

| Structure (SMILES) | PosmB-lux reporter fold induction |
| --- | --- |
| Nc1ccncc1 [4-aminopyridine] | 10.2 ± 7.7 |

Same assay, conditions: Biolog plate: PM17; well positions: D1-4; wild type K904; 4 h

| Structure (SMILES) | PosmB-lux reporter fold induction |
| --- | --- |
| CC1=C(C(=O)Nc2ccccc2)S(=O)(=O)CCO1 [oxycarboxin] | 2.25 ± 0.26 |

Same assay, conditions: Biolog plate: PM17; well positions: D5-8; wild type K904; 4 h

| Structure (SMILES) | PosmB-lux reporter fold induction |
| --- | --- |
| Nc1ncn[nH]1 [3-amino-1,2,4-triazole] | 1.11 ± 0.18 |

Same assay, conditions: Biolog plate: PM17; well positions: G1-4; wild type K904; 4 h

| Structure (SMILES) | PosmB-lux reporter fold induction |
| --- | --- |
| O=C(O)CCCc1ccc(N(CCCl)CCCl)cc1 [chlorambucil] | 1.34 ± 0.1 |

Same assay, conditions: Biolog plate: PM18; well positions: C9-12; wild type K904; 4 h

| Structure (SMILES) | PosmB-lux reporter fold induction |
| --- | --- |
| Oc1c(Cl)c(Cl)c(Cl)c(Cl)c1Cl [pentachloro-phenol] | 1.04 ± 0.25 |

Same assay, conditions: Biolog plate: PM18; well positions: E5-8; wild type K904; 4 h

| Structure (SMILES) | PosmB-lux reporter fold induction |
| --- | --- |
| [O-][I+3]([O-])([O-])O [sodium m-periodate] | 2.47 ± 0.4 |

Same assay, conditions: Biolog plate: PM18; well positions: E9-12; wild type K904; 4 h

| Structure (SMILES) | PosmB-lux reporter fold induction |
| --- | --- |
| [Cl][Sb]([Cl])[Cl] [antimony (III) chloride] | 0.722 ± 0.067 |

Same assay, conditions: Biolog plate: PM18; well positions: F1-4; wild type K904; 4 h

| Structure (SMILES) | PosmB-lux reporter fold induction |
| --- | --- |
| NNC(N)=O [semicarbazide] | 3.39 ± 0.38 |

Same assay, conditions: Biolog plate: PM18; well positions: G5-8; wild type K904; 4 h

| Structure (SMILES) | PosmB-lux reporter fold induction |
| --- | --- |
| Nc1n[nH]c(N)n1 [3,5-diamino-1,2,4-triazole (Guanazole)] | 1.96 ± 0.29 |

Same assay, conditions: Biolog plate: PM18; well positions: H5-8; wild type K904; 4 h

| Structure (SMILES) | PosmB-lux reporter fold induction |
| --- | --- |
| Oc1ccccc1-c1ccccc1 [2-phenylphenol] | 2.88 ± 0.52 |

Same assay, conditions: Biolog plate: PM18; well positions: H9-12; wild type K904; 4 h

| Structure (SMILES) | PosmB-lux reporter fold induction |
| --- | --- |
| CC1=CC(=O)c2c(O)cccc2C1=O [plumbagin] | 0.936 ± 0.027 |

Same assay, conditions: Biolog plate: PM20; well positions: C5-8; wild type K904; 4 h

| Structure (SMILES) | PosmB-lux reporter fold induction |
| --- | --- |
| CN1[C@@H]2CC[C@H]1C[C@@H](OC(=O)C(CO)c1ccccc1)C2 (stereo not given in full) [atropine] | 2.56 ± 0.59 |

Same assay, conditions: Biolog plate: PM20; well positions: E5-8; wild type K904; 4 h

| Structure (SMILES) | PosmB-lux reporter fold induction |
| --- | --- |
| CCCCCCCCCCCCNC(=N)N [dodine] | 1.94 ± 0.27 |

Same assay, conditions: Biolog plate: PM20; well positions: F1-4; wild type K904; 4 h

| Structure (SMILES) | PosmB-lux reporter fold induction |
| --- | --- |
| O=c1cc(O)c2ccccc2o1 [4-hydroxyl-coumarin] | 2.25 ± 0.64 |

Same assay, conditions: Biolog plate: PM20; well positions: G1-4; wild type K904; 4 h

| Structure (SMILES) | PosmB-lux reporter fold induction |
| --- | --- |
| O=C1C2CC=CCC2C(=O)N1SC(Cl)(Cl)Cl (stereo not given) [captan] | 2.3 ± 0.41 |

Same assay, conditions: Biolog plate: PM20; well positions: G9-12; wild type K904; 4 h

| Structure (SMILES) | PosmB-lux reporter fold induction |
| --- | --- |
| Oc1cccc2cccnc12 [8-hydroxy-quinoline] | 2.7 ± 0.72 |

Same assay, conditions: Biolog plate: PM20; well positions: H1-4; wild type K904; 4 h

| Structure (SMILES) | PosmB-lux reporter fold induction |
| --- | --- |
| O=C1C=C2C(=CCOC2O)O1 (stereo not given) [patulin] | 1.71 ± 0.23 |

Same assay, conditions: Biolog plate: PM20; well positions: H5-8; wild type K904; 4 h

| Structure (SMILES) | PosmB-lux reporter fold induction |
| --- | --- |
| Cc1ccc(N(SC(F)(Cl)Cl)S(=O)(=O)N(C)C)cc1 [tolylfluanid] | 1.32 ± 0.14 |
